Source: PubChem BioAssay (NCATS)
Records with an inconclusive call do not appear. Unmarked numbers belong to inactive results. Active and inactive are the calls of the source. Calls follow the shape of the dose curve; as a rule, active = well fitted cell-killing curve with a large enough effect in the repeat runs; inconclusive = weak or mixed curves, or effect the other way; inactive = flat fitted curve, though single readings scatter.

Assay: qHTS assay for small molecule antagonists of the retinoid-related orphan receptor gamma (ROR-gamma) signaling pathway - cell viability counter screen (AID 720652);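 also: compound exposure lasted 16 hr before ATP read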
Conditions: RORgamma reporter cell line viability counter screen; series mostly up to 92.2 µM; activity change, negative = cytotoxicity: at the top concentration
Description: National Center for Advancing Translational Sciences [NCATS]
NIH Chemical Genomics Center [NCGC]
National Institutes of Environmental Health Sciences [NIEHS]
National Toxicology Program [NTP]
Nuclear steroid hormone receptors are involved in many biological processes including inflammatory responses, cell proliferation, and apoptosis. Environmental factors or compounds disrupting these nuclear receptor pathways and gene expression may promote susceptibility to immunotoxicants and autoimmune diseases. One important group of these expression factors are the retinoid-related orphan receptors. To assess compounds that may interfere with the retinoid-related orphan receptor gamma (ROR-gamma) transcription factor, a cell-based luciferase assay was used.
The CHO cell-based assay utilizes a TET-inducible ROR expression factor and ROR response element-LUC reporter gene. Reporter activity was induced using doxycycline and measured after 16hr incubation. Luminescence was read using Viewlux (PerkinElmer), where a decrease in reporter activity would show a decrease in luminescence. The cytotoxicity of the compounds against ROR response-Luc reporter gene cell line was quantified by measuring the intracellular ATP content.
1,000 cells in 4 uL/well were dispensed into white wall/solid bottom 1536-well plates using a Multidrop Combi (Thermo Scientific) dispenser. Following incubation at 37 C and 5% CO2 for 5 hr, 23 nL compound or DMSO vehicle were transferred by a pin tool, then the plates were treated with 1 ul doxycycline to induce reporter gene activity. After 16 hr incubation at 37 C and 5% CO2, 5 uL/well of CellTiter-Glo reagent (Promega) was then added to each plate using a Flying Reagent Dispenser and incubated at room temperature for 30 min. The luminescence intensity was quantified on a ViewLux plate reader (PerkinElmer).
% is scaled to controls: 0 for no effect and ±100 for the full control effect; potency is read from the fitted curve at half-maximal effect.

SMILES | activity change, negative = cytotoxicity [%] | Potency
CCCCCNCCCCC | -7.12 | 
CC(C)(C)c1ccc(OCC2CO2)cc1 (stereo not given) | 10.6 | 
Cc1cccc(Br)c1 | 4.42 | 
CCOc1ccc(NC(C)=O)cc1N | 4.35 | 
C=C(C)C1CC=C(C)C(OC(C)=O)C1 (stereo not given) | 26.5 | 
O=C(O)c1ccccc1C(=O)O | 3.78 | 
O=[N+]([O-])c1c(Cl)cc(Cl)cc1Cl | 8.2 | 
Nc1cccc2c(=O)[nH][nH]c(=O)c12 | -7.54 | 
CCOCC(=O)O | -0.18 | 
C1COC1 | 11.4 | 
C=CC(=O)NC(C)C | -1.29 | 
Cc1ccc(C)c(O)c1 | -12.4 | 
CC1=C(/C=C/C(C)=C/C=C/C(C)=C\C=O)C(C)(C)CCC1 |  | 26.6 µM (active)
CC(=O)c1cc(C)oc1C | 5.94 | 
O=Cc1cccc(Br)c1 | 13.6 | 
CC1CCC2CC1C2(C)C (stereo not given) | 4.43 | 
Nc1nc(-c2ccccc2)cs1 | -12.2 | 
C=CCCCC | -3.03 | 
N#CCc1ccccc1[N+](=O)[O-] | 3.96 | 
CCC(O)C(C)(C)C (stereo not given) | 0.851 | 

SMILES | activity change, negative = cytotoxicity [%] | Potency
CC(=O)Nc1cccc(N)c1 | -16.5 | 
O=C1CCC(=O)O1 | 3.05 | 
CC(O)CC(C)O (stereo not given) | 13.1 | 
CC(=O)OCCC(C)C | -16.7 | 
CC(=O)c1ccccc1[N+](=O)[O-] | -3.13 | 
Nc1ccc(F)cc1F | 6.89 | 
[O-]/[N+](=N\O)c1ccccc1 | -18.8 | 
CSCCC=O | 6.27 | 
O=[N+]([O-])c1ccc(Cl)cc1Cl | -1.99 | 
O=Cc1ccc(CO)o1 | 1.68 | 
CC(=O)c1nccs1 | 9.19 | 
CC/C=C/C#N | -0.393 | 
C/C=C1\CC2C=CC1C2 (stereo not given) | 12.3 | 
NC(N)=S | 7.76 | 
NC(=S)NNC(N)=S | -4.19 | 
CC(C)CCOC(=O)/C=C/c1ccccc1 | 2.11 | 
COC(=O)CC#N | 6.39 | 
CC(=O)Nc1ccccc1C | 3.92 | 
O=P(O)(OCc1ccccc1)OCc1ccccc1 | 6.52 | 
CC(=O)CC(C)C | -0.275 | 
